Marburg entry inh: Marburg virus entry inhibition | Marburg virus pseudotyped entry inhibition, cell reporter | Potency, µM (doses to about 37.8 µM), inactives show at the highest dose activity change, negative = inhibition, usual class: inhibitors | 300,000 tested, 1.8% active | AID 540276; calls by dose curve; tested in HEK293 cells; also: potency is read from the fitted curve at half-maximal effect
LASV entry inh: blocks Lassa virus binding to or entry into cells. Potency, µM (titrated, usually from 37.9 µM), for inactives: at the top dose activity change, negative = inhibition, usual class: inhibitors. AID 540256. 300,000 tested, 1.2% active. Lassa virus pseudotype entry inhibition, cell reporter; calls by dose curve; tested in HEK293 cells; also: potency is read from the fitted curve at half-maximal effect; nearly all actives have a fitted effect of over 50% in size
HCMV antiviral: blocks human cytomegalovirus replication | 410,000 tested, 4.5% active | AID 1259415 | HFF cells, HCMV-luciferase reporter, 72 h; stronger effect = lower value | activity change, negative = inhibition, % at 57.5 µM; in the data active = activity change below about -60%; inconclusive = no clear call, values can overlap the other calls; inactive = above about -39%
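Human foreskin fibroblasts infected with luciferase-reporter HCMV at MOI 1 PFU/cell, compounds at two doses. Luciferase measured 72 h post infection; normalized to buffer-only basal and Salinomycin (10uM) controls.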
FMDV inh: antivirals against foot and mouth disease virus. FMDV antiviral cell-based qHTS. 410,000 tested, 1.2% active. AID 1159524. Potency, µM (doses to about 57.9 µM), for the others: top-dose activity change, negative = inhibition, hits mostly inhibitors; calls by dose curve; tested in HEK293T cells; also: read-out not given here; potency is read from the fitted curve at half-maximal effect; nearly all actives have a fitted effect of over 45% in size
HCV inh: inhibitors of hepatitis C virus infection. Huh7.5.1 HCVcc-Cre infection, luciferase reporter, 44 h. Potency, µM (top dose mostly 41.8 µM), without a hit: at the highest dose activity change, negative = inhibition, usual class: inhibitors. 340,000 tested, 3.4% active. AID 651820; active = well fitted inhibition curve with a large enough effect; inconclusive = small, poorly fitted or top-dose-only effect, or another doubt; inactive = no such curve, though single readings can be large or run the other way; also: potency is read from the fitted curve at half-maximal effect
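Infectious HCVcc-Cre (~0.5 moi) was added to cells just after compound, with cells seeded 4 h earlier at 1,000 per well. Luciferase activity after 44 h culture reported infection; substrate was incubated 15 min at room temperature before reading.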
* marks the source's active call; other numbers are inactive results; ? = inconclusive; nt = no result given; [ ] = remark or other dose. Shown are actives, neighbours in structure and some others; about 7.9% of the full set was active somewhere. % is scaled to controls: 0 for no effect and ±100 for the full control effect.

SMILES	Marburg entry inh	LASV entry inh	HCMV antiviral	FMDV inh	HCV inh
CC(C)Oc1ccc(C(=O)Nc2nc3c(s2)CC(C(C)(C)C)CC3)cc1 (configuration not stated)	10%[46.1 µM]	13%[46.1 µM]	?	?	nt
Cc1cc(C(=O)C(=O)Nc2nnc(C(C)C)s2)c(C)n1-c1ccccc1	-13%[46.1 µM]	-8%[46.1 µM]	-87*	?	nt
O=C(C1CCN(S(=O)(=O)c2cccs2)CC1)N1CCN(c2ccccc2F)CC1	28%[46.1 µM]	0%[46.1 µM]	15	13%	nt
COc1ccc(NC(=S)N(Cc2ccccn2)Cc2ccccc2Cl)cc1	14%[46.1 µM]	11%	4	23%	13%
Cc1c(-c2ccccc2)c(=O)oc2c(CN3CCN(C)CC3)c(O)ccc12	nt	9%[46.1 µM]	-17	-17%	nt
S=c1[nH]c2ccc3ccccc3c2[nH]1	-3%[46.1 µM]	?	-5	-13%	17%
Cc1ccc(-n2ncc(C(=O)Nc3cc(Cl)ccc3C)c2C2CCNCC2)cc1C	nt	nt	-91*	-22%	-11%
Cc1c(C)c2cccnc2c2ncccc12	nt	nt	nt	?	3.2µM*
COc1ccccc1C(=O)NCC1CCN(c2ccc(S(=O)(=O)N3CCOCC3)cc2)CC1	-30%	-6%	-76*	nt	?
CCOc1ccc(NC(=O)c2ccc(F)c(S(=O)(=O)N(Cc3ccc(C(=O)OC)cc3)Cc3ccc(OC)c(OC)c3)c2)cc1	nt	29%[46.1 µM]	-9	-10%	nt
CN1/C(=C/C=C/c2n(C)c3cc([N+](=O)[O-])c([N+](=O)[O-])cc3[n+]2C)C(C)(C)c2ccccc21	nt	nt	-67*	?	nt
C[C@]12CC[C@@H]3c4ccc(O)cc4CC[C@H]3[C@@H]1CCC2=O	?	?	47	-16%	-8%[8.37 µM]
COCC(=O)Nc1cc(C(=O)N2CCc3ccccc3C2)c2c(c1)nc(-c1ccncc1)n2C	nt	nt	nt	-13%	nt
COc1ccc(N(C)C(=O)Nc2ccc3nsnc3c2)cc1	?	-29%[46.1 µM]	-32	0%	?
O=C(O)Cc1ccc(NC(=O)c2ccc3c(c2)C(=O)N(CC2CCCO2)C3=O)cc1 (configuration not stated)	10%	-16%	9	-18%	nt
O=C(Nc1c(Cl)ccc2nsnc12)c1ccc([N+](=O)[O-])o1	nt	nt	-106*	-26%	?
COc1ccc(OC)c2c1sc(=NC(=O)c1ccco1)n2C	nt	nt	-6	-23%	7.9µM*
Cc1ccc(C(C)C)c(OCCCN2C(=O)NC(C)(C)C2=O)c1	?	12µM*	-8	-24%	-12%
CN1CCN(c2nc(Nc3cccc(C(F)(F)F)c3)nc(N3CCOCC3)n2)CC1	21µM*	?	-18	27%	?
CCOCCCN(C)C1CCN(S(=O)(=O)c2csc(C(N)=O)c2)CC1	nt	nt	-8	-2%	25%
COc1cc(-c2noc(-c3ccco3)n2)cc(OC)c1OC	-41%	-6%	155	14%	13µM*
Cc1cc(C)cc(SCc2noc(C(=O)NCCCN3CCOCC3)c2C(=O)NCCCN2CCOCC2)c1	nt	nt	-29	-5%	1µM*
CCc1ccc(-n2c(=O)c3c4c(sc3n(CC(=O)c3ccc(F)cc3)c2=O)CCC4)cc1	-2%[46.1 µM]	19%[46.1 µM]	-88*	-21%	nt
Cc1ccc(NC(=O)c2nc(S(=O)(=O)Cc3ccc(F)cc3)ncc2Cl)cc1C	?	?	-98*	28µM*	nt
O=C(COc1ccc(Br)cc1CNCCCN1CCOCC1)Nc1ccccc1	?	?	-10	-9%	?
SMILES	Marburg entry inh	LASV entry inh	HCMV antiviral	FMDV inh	HCV inh
COc1ccccc1CNC(=O)Cn1ncc2c3ccccc3n(Cc3ccccc3C)c2c1=O	-14%[46.1 µM]	0%[46.1 µM]	-8	-3%	nt
O=C(Cc1ccc(Cl)cc1)N/N=C/c1c(Cl)cccc1Cl	-1%	?	-8	15%	5%
CN(CCCC(=O)Nc1ccc(OC(F)F)cc1)S(=O)(=O)c1ccc(F)cc1	-8%[46.1 µM]	nt	-31	?	11µM*
CC(NC(=O)c1ccco1)c1nnc2n1CCN(Cc1ccc(N(C)C)cc1)CC2 (configuration not stated)	nt	nt	nt	-4%	nt
O=C(Nc1nnc(-c2ccccc2SCc2ccccc2F)s1)Nc1ccccc1F	?	1%	-61*	1%	25%
Cc1cc(F)ccc1S(=O)(=O)N1CCCOC1CNC(=O)C(=O)NCCc1c[nH]c2ccccc12 (configuration not stated)	?	?	-36	32µM*	11µM*
Cc1ccccc1-n1nnnc1SCc1csc(-c2ccccc2)n1	?	13µM*	54	-29%	?
C/C=C/c1ccc(OCC(O)CN(C)Cc2ccc(SC)cc2)c(OC)c1 (configuration not stated)	nt	nt	-102*	-11%	-21%
COc1ccc(-c2csc(NC(=O)c3ccccc3NS(=O)(=O)c3ccc(C)cc3)n2)cc1	13µM*	?	-96*	?	5µM*
O=c1c2sc3ccccc3c2n(Cc2ccc(F)cc2Cl)c(=O)n1Cc1ccccc1	?	2%[46.1 µM]	19	-8%	nt
CCc1ccc(NC(=O)C(C)OC(=O)c2ccc(NS(=O)(=O)c3ccc(C)c([N+](=O)[O-])c3)cc2)cc1 (configuration not stated)	?	?	62	-17%	11µM*
Nc1nc(N)c2cc(Sc3ccc4ccccc4c3)ccc2n1	nt	nt	-84*	?	11µM*
Cc1ccc(CN(Cc2cc3cccc(C)c3[nH]c2=O)C(=S)NCCCN(C)C)cc1	4.5µM*	-12%	?	-15%	35µM*
Cc1c(Cl)cccc1-n1ncc(C(=O)N2CCOCC2)c1C1CCN(C(=O)OC(C)(C)C)CC1	nt	-24%[46.1 µM]	9	-13%	nt
CN(C)C(CNC(=O)c1cc(S(=O)(=O)N(C)c2ccc(F)cc2)ccc1Cl)c1ccco1 (configuration not stated)	-16%	-9%	?	-8%	?
CCOc1ccc(C(=O)N(Cc2nc(-c3cccc(C)c3)no2)C(C)C)cc1	-10%[46.1 µM]	?	-1	-15%	nt
Cc1csc(=O)n1CCC(=O)OCc1nnc(-c2ccc(Cl)cc2)o1	6%[46.1 µM]	13%	-25	-9%	6%
Cc1onc(-c2ccccc2Cl)c1C(=O)c1ccccc1	1%[14.2 µM]	8%	2	?	19%
